From PubChem
RecA splice inh: Mtb RecA intein splicing inhibition; P9WHJ3; cell-free RecA intein splicing, fluorescence; inhibition, % (no concentration beside the values); 0.75% of 290,000 active; AID 2221; in the data active means inhibition above about 30%
Target sequence (P9WHJ3 whole entry, looked up, canonical isoform): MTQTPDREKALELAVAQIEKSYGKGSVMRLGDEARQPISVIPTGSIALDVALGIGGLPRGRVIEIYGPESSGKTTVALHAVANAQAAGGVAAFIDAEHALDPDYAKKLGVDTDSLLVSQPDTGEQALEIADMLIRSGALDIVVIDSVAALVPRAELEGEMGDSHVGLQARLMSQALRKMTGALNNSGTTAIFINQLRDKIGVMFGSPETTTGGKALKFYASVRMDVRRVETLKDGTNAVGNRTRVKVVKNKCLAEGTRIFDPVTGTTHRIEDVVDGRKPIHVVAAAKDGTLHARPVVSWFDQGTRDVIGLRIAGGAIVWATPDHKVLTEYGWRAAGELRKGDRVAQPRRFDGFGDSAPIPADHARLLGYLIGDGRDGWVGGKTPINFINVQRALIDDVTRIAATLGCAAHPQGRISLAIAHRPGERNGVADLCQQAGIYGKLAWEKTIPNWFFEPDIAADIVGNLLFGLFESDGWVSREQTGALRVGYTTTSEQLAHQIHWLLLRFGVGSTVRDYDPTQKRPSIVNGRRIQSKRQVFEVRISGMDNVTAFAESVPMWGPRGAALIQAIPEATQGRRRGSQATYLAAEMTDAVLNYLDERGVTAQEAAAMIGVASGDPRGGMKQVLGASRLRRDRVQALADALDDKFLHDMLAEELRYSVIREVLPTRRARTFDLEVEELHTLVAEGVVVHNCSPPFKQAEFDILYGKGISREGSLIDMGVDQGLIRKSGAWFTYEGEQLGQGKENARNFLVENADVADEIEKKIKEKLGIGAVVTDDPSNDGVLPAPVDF
PriA SSB inh: K. pneumoniae PriA-SSBct interaction inhibition | AlphaScreen SSBct-PriA binding, biotinylated peptide | inhibition, % at 33 µM | 0.6% of 430,000 active | AID 1272365; in the data active means inhibition mostly above about 37%, no sharp cut-off; inactive means mostly below about 20%
PrPC TRFRET: inhibitors of human cell surface prion protein PrPC | P04156 | 0.43% of 370,000 active | TR-FRET read-out | AID 720596 | inhibition, % at 13.8 µM; in the data active means inhibition above about 24%
PrP 5UTR inh: suppresses PrP 5' UTR mRNA reporter expression. AID 488862. cell-based PrP 5' UTR mRNA reporter, plate reader. 0.35% of 340,000 active. inhibition, % (concentration not given with the values); in the data active means inhibition above about 52%
BJeLR lethal: kills HRASV12-expressing BJeLR cells | BJeLR (HRASV12) viability, CellTiter-Glo ATP luminescence, 48 h | inhibition, % (concentration not given with the values) | 0.17% of 300,000 active | AID 1554; in the data active means inhibition above about 50%
PfHsp40 yeast: restores yeast growth despite PfHsp40 toxicity; S. cerevisiae expressing PfHsp40, growth rescue, ATP luminescence; growth rescue, % at 12.5 µM; 0.68% of 340,000 active; in the data active means growth rescue above about 28%, passing the limit was not always enough;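 further: yeast W303a lacking pdr1 and pdr3 grown in galactose medium; growth measured after three days at 30 °C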
GFP chromo cs: counter-screen: blocks GFP chromophore formation. cell-free GFP chromophore formation, fluorescence. AID 434968. EC50, µM. 83% of 2,100 active. shares compounds with RecA splice inh; call rule not given here
PrP UTR cherry: prion 5' UTR mRNA inhibition, cherry-pick retest; 48% of 1,100 active; shares compounds with PrP 5UTR inh; AID 504592; cell-based prion protein 5' UTR reporter, plate reader; inhibition, % at 2.5 µM; in the data active means inhibition above about 54%
PrPC TRFRET cf: cell surface PrPC inhibition, TR-FRET confirmation | AID 743200 | cell surface PrPC level | inhibition, % at 13.8 µM | 65% of 1,500 active | shares compounds with PrPC TRFRET; in the data active means inhibition above about 25%
LD9 cytotox: counter-screen for PrPc inhibitors: cytotoxicity in LD9 cells. inhibition, % at 13.8 µM. shares compounds with PrPC TRFRET. luminescence viability. 29% of 1,500 active; in the data active means inhibition above about 9.5%
Large screens that a line does not name were inactive (follow-up assays come after a bar, where shown). Hits are enriched below; roughly 1.9% of the tested compounds scored in any of these assays.

OCC1OC(n2ccc3c2ncn2ncnc32)C(O)C1O (stereo unspecified)	none (no result: RecA splice inh, PriA SSB inh, PrP 5UTR inh, BJeLR lethal, PfHsp40 yeast)
Nc1ncnc2c1ccn2[C@@H]1O[C@H](CO)[C@@H](O)[C@H]1O	PrPC TRFRET 76.8, PrP 5UTR inh 81.4, BJeLR lethal 110.7 (no result: RecA splice inh) | PrP UTR cherry 87.6 | PrPC TRFRET cf 68.0 | LD9 cytotox 94.0
Cn1nc(CNS(=O)(=O)c2ccc(OC(F)(F)F)cc2)cc1-c1cccs1	none (no result: RecA splice inh, PrPC TRFRET, PrP 5UTR inh, BJeLR lethal, PfHsp40 yeast)
Fc1ccc(-c2ccc(SCc3ccccn3)nn2)cc1	none (no result: RecA splice inh, PrPC TRFRET, PrP 5UTR inh, BJeLR lethal, PfHsp40 yeast)
NC(=S)c1cn(C2OC(CO)C(O)C2O)c2ncnc(N)c12 (stereo unspecified)	PrPC TRFRET 27.9, PrP 5UTR inh 61.1, BJeLR lethal 61.9 | PrP UTR cherry 82.7 | PrPC TRFRET cf 37.0 | LD9 cytotox 36.9
COc1ccc2c(c1)sc1nc(-c3ccccc3)cn12	PrP 5UTR inh 88.6 | PrP UTR cherry 88.8
CN(C)CCCn1c(-c2ccc([N+](=O)[O-])cc2)nc(=S)c2c1CCCC2	none (no result: RecA splice inh, PrPC TRFRET, PrP 5UTR inh, BJeLR lethal, PfHsp40 yeast)
O=C(c1ccc([N+](=O)[O-])o1)N1CCc2ccccc21	none (no result: RecA splice inh)
CCOc1ccccc1C(=O)Nc1nnc(-c2cc(OC)ccc2OC)s1	none (no result: RecA splice inh, PrPC TRFRET, PrP 5UTR inh, BJeLR lethal, PfHsp40 yeast)
CCOC(=O)c1c(CSC(=N)N)n(-c2ccc(Br)cc2)c2cc(Br)c(OC(C)=O)cc12	none (no result: RecA splice inh, BJeLR lethal)
CC(C)c1ccc(/C=C(\c2nc3ccccc3[nH]2)S(=O)(=O)c2ccccc2)cc1	RecA splice inh 80.0, PrPC TRFRET 43.3 | GFP chromo cs 9.38 | PrPC TRFRET cf 44.3 | LD9 cytotox inactive
C=CCN(CC=C)S(=O)(=O)c1ccc(C(=O)Nc2ccc3ncsc3c2)cc1	none (no result: RecA splice inh, PrPC TRFRET, PrP 5UTR inh, BJeLR lethal, PfHsp40 yeast)
O=C(NCc1ccc(F)cc1)N1CCCC(c2nnc(-c3ccc4c(c3)OCO4)o2)C1 (stereo unspecified)	none (no result: RecA splice inh, PrPC TRFRET, PrP 5UTR inh, BJeLR lethal, PfHsp40 yeast)
COc1ccc(CC2NCC(O)C2OC(C)=O)cc1 (stereo unspecified)	PrPC TRFRET 93.8, PrP 5UTR inh 77.0 (no result: RecA splice inh, BJeLR lethal) | PrP UTR cherry 94.9 | PrPC TRFRET cf 98.9 | LD9 cytotox 51.3
COc1ccc(C(CC(=O)O)c2cc(OC)c(OC)c(OC)c2)cc1OC (stereo unspecified)	none (no result: RecA splice inh, BJeLR lethal)
CCc1[nH]nc2c1C(c1ccncc1)C(C#N)=C(N)O2 (stereo unspecified)	none
C=CC[n+]1c(C=C2C=Cc3cc(C)ccc3N2CC)ccc2ccccc21	none (no result: RecA splice inh, PrPC TRFRET, PrP 5UTR inh, BJeLR lethal, PfHsp40 yeast)
Nc1ccc2c(c1)C(=O)C(=O)c1ccccc1-2	RecA splice inh 97, PrPC TRFRET 64, BJeLR lethal 114 | GFP chromo cs 5.1 | PrPC TRFRET cf 61 | LD9 cytotox 99
O=C(NC(=S)Nc1ccc(N2CCOCC2)cc1)c1ccc([N+](=O)[O-])cc1	none (no result: RecA splice inh, PrPC TRFRET, PrP 5UTR inh, BJeLR lethal, PfHsp40 yeast)
CCCN1CCCc2cc(CCNC(=O)COc3ccc(C)cc3)ccc21	none (no result: RecA splice inh, PrPC TRFRET, PrP 5UTR inh, BJeLR lethal, PfHsp40 yeast)
CC(=O)Nc1cn(-c2ccccc2)nc1-c1ccccc1	none
CC(C)[C@H](NC(=O)OC(C)(C)C)c1nnc(S(=O)(=O)Cc2c(F)cccc2Cl)o1	RecA splice inh 55.8, PrPC TRFRET 30.5 | GFP chromo cs 23.1 | PrPC TRFRET cf 27.7 | LD9 cytotox 65.6
O=[N+]([O-])c1ccc(Sc2cccc[n+]2[O-])c2nonc12	RecA splice inh 45, PrPC TRFRET 37, PfHsp40 yeast 683 (no result: PriA SSB inh) | GFP chromo cs 19 | PrPC TRFRET cf 73 | LD9 cytotox 99
COc1ccc(S(=O)(=O)NCCN2CCOC(c3ccccc3)C2)cc1 (stereo unspecified)	none (no result: RecA splice inh, PrPC TRFRET, PrP 5UTR inh, BJeLR lethal, PfHsp40 yeast)
CCOCCCN1CN(CCc2ccccc2)CNC1=S	none (no result: RecA splice inh, PrPC TRFRET, PrP 5UTR inh, BJeLR lethal, PfHsp40 yeast)
CC(=O)OC1C(=O)OCC23CCC4(C)OC4C2OC2CC(OC(=O)C=CC=CC(=O)OCCC1C)C3(C)C21CO1 (stereo unspecified)	PrPC TRFRET 91.8, PrP 5UTR inh 94.4 (no result: RecA splice inh, PriA SSB inh, BJeLR lethal, PfHsp40 yeast) | PrP UTR cherry 94.7 | PrPC TRFRET cf 98.1 | LD9 cytotox 63.0
CCc1ccc(S(=O)(=O)/N=C2\C=C(Nc3cccc(C(=O)O)c3)C(=O)c3ccccc32)cc1	RecA splice inh 94.9 (no result: PriA SSB inh) | GFP chromo cs 0.419
O=C(C[n+]1ccccc1)N/N=C/c1c(F)cccc1Cl	PrP 5UTR inh 58.6 (no result: PriA SSB inh) | PrP UTR cherry inactive
CC(=NNC=O)c1ccncc1	none (no result: RecA splice inh, PrPC TRFRET, PrP 5UTR inh, BJeLR lethal, PfHsp40 yeast)
Cc1ccc(-c2csc3ncnc(SCc4c(C)noc4C)c23)cc1C	none (no result: RecA splice inh, PrPC TRFRET, PrP 5UTR inh, BJeLR lethal, PfHsp40 yeast)
COC(=O)C1C(O)=C(C=Nc2ccc3ccccc3c2)C(=O)CC1(C)C (stereo unspecified)	PrP 5UTR inh 80 | PrP UTR cherry inactive
